According to PubChem BioAssay (Tox21):
Records with an inconclusive call do not appear. Values without a mark were called inactive. Calls of active or inactive are those of the source. Calls follow the shape of the dose curve; as a rule, active = well fitted activation curve with a large enough effect in the signal ratio in the repeat runs (not every such curve was filed as active); inconclusive = weak or mixed curves, or effect the other way; inactive = no such curve, though single readings can be large or run the other way; the % refers to the signal ratio.

What follows are compounds tested against Glucocorticoid receptor (Homo sapiens) (UniProt P04150) (assay: qHTS assay to identify small molecule agonists of the glucocorticoid receptor (GR) signaling pathway (AID 720691)). Conditions: GR-bla HeLa, beta-lactamase reporter ratio, 18 h; series mostly up to 62.4 µM; activation: at the top concentration.
From the text: U.S. Tox21 Program National Center for Advancing Translational Sciences [NCATS] NIH Chemical Genomics Center [NCGC] U.S. Environmental Protection Agency [EPA] National Institutes of Environmental Health Sciences [NIEHS] National Toxicology Program [NTP] U.S. Food and Drug Administration [FDA] Tox21 Assay Overview: The Glucocorticoid receptor (GR) is one of the members of the nuclear receptor family of ligand-dependent transcription factors. GR plays a critical role in carbohydrate, protein and lipid metabolisms and programmed cell death. CellSensor GR-bla HeLa cell line (Invitrogen) contains a beta-lactamase reporter gene under the control of the glucocorticoid response element stably integrated into HeLa cells, a cervical cancer cell line that expresses glucocorticoid receptor. The activation of the reporter gene under culture conditions can be detected by fluorescence intensity. This cell line has been used to screen the Tox21 10K compound library and to identify the compounds that activate the GR signaling.
Tox21 Assay Protocol Summary: The GR-bla HeLa cells were dispensed at 1500 cells/6 ul/well in 1536-well black wall/clear bottom plates using a Multidrop Combi (ThermoFisher Scientific, Waltham, MA) dispenser. After the assay plates were incubated at a 37 C/5% CO2 incubator for 4 hours, 23 nL of compounds dissolved in DMSO, positive controls or DMSO only was transferred to the assay plate by a pintool station (Kalypsys, San Diego, CA). The plates were incubated at 37 C for 18 hours. After 1 uL of LiveBLAzerTM B/G FRET substrate was added using a Flying Reagent Dispenser (Aurora Discovery, San Diego, CA), the plates were incubated at room temperature for 2 hours, and fluorescence intensity was measured by an Envision plate reader (PerkinElmer, Shelton, CT).
% is scaled to controls: 0 for no effect and ±100 for the full control effect.

Sequence of Glucocorticoid receptor (Homo sapiens) (P04150 whole entry, looked up): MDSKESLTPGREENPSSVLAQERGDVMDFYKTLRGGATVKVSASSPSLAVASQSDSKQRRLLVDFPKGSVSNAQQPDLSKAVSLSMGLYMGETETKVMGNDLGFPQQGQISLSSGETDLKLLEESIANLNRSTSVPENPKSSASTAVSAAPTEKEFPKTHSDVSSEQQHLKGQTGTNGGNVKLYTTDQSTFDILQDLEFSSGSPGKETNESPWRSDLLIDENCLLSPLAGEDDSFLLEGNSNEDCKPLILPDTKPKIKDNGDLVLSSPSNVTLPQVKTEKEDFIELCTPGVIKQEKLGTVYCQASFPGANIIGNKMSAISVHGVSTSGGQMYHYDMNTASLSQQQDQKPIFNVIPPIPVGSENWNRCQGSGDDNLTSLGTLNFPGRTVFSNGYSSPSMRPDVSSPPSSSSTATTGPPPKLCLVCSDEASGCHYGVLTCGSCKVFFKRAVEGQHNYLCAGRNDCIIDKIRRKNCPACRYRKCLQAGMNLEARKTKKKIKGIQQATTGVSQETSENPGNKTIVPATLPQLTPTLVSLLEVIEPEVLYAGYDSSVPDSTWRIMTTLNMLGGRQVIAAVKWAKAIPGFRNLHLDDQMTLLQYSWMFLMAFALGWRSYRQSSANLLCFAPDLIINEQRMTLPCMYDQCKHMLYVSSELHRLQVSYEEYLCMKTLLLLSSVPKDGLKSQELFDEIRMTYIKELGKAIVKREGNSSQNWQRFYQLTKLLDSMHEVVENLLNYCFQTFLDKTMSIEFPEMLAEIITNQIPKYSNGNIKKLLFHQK

Row | SMILES | outcome | activation [%]
1 | C#CC(C)(C)NC(=O)c1cc(Cl)cc(Cl)c1 | inactive | 
2 | O=[N+]([O-])c1ccc(Oc2ccc(Cl)cc2Cl)cc1 | inactive | 
3 | CCCCCCCCCCCC#N | inactive | 
4 | O=S(=O)(c1ccc(Cl)cc1)c1cc(Cl)c(Cl)cc1Cl | inactive | 
5 | O=Cc1cccc(Oc2ccccc2)c1 | inactive | 
6 | O=[N+]([O-])c1ccc([As](=O)(O)O)cc1 | inactive | 
7 | CC(C)C1(C)N=C(c2nc3ccccc3cc2C(=O)O)NC1=O (stereo not given) | inactive | 
8 | CCN(CC)CCO | inactive | 
9 | CNC(=O)Oc1ccccc1OC(C)C | inactive | 
10 | CCCC1COC(Cn2cncn2)(c2ccc(Cl)cc2Cl)O1 (stereo not given) | inactive | 
11 | Cc1cc(Cl)ccc1O | inactive | 
12 | CC(C#N)CCC#N (stereo not given) | inactive | 
13 | CCCCN(CC)C(=O)SCCC | inactive | 
14 | Nc1c(Cl)c(Cl)nc(C(=O)O)c1Cl | inactive | 
15 | O=C(O)c1ccccn1 | inactive | 
16 | c1ccc(OP(Oc2ccccc2)Oc2ccccc2)cc1 | inactive | 
17 | CN1C(=O)CN=C(c2ccccc2)c2cc(Cl)ccc21 |  | -8.15
18 | CC(C)(C)OOC(C)(C)C | inactive | 
19 | CCC[CH2][Sn]([Cl])([Cl])[Cl] | inactive | 
20 | c1ccc2c(c1)Oc1ccccc1O2 | inactive | 

Row | SMILES | outcome | activation [%]
21 | CCCCN(CCCC)SN(C)C(=O)Oc1cccc2c1OC(C)(C)C2 | inactive | 
22 | Nc1ccc(Oc2ccc(N)cc2)cc1 | inactive | 
23 | CC(Oc1ccc(Cl)cc1Cl)C(=O)O (stereo not given) |  | 0.247
24 | [N-]=[N+]=[N-] | inactive | 
25 | COC(=O)NS(=O)(=O)c1ccc(N)cc1 | inactive | 
26 | CN(C)N=O | inactive | 
27 | O=[N+]([O-])c1ccccc1 | inactive | 
28 | CCOC(=O)c1ccccc1C(=O)OCC | inactive | 
29 | CC(C)(C)OOC(=O)c1ccccc1 | inactive | 
30 | CCNc1nc(NC(C)(C)C)nc(SC)n1 | inactive | 
31 | CC(C)N1C(=O)c2ccccc2NS1(=O)=O | inactive | 
32 | CN(C)[C@@H]1C(=O)C(C(N)=O)=C(O)[C@@]2(O)C(=O)C3=C(O)c4c(O)cccc4[C@@](C)(O)[C@H]3C[C@@H]12 | inactive | 
33 | Nc1ccc(Cc2ccc(N)cc2)cc1 | inactive | 
34 | Oc1ccccc1Cl | inactive | 
35 | CCCCOC(=O)c1ccccc1C(=O)OCCCC | inactive | 
36 | C=CC(N)=O | inactive | 
37 | CC(Br)C(=O)O (stereo not given) | inactive | 
38 | CC1C=[C-]C=C1.[C-]#[O+].[C-]#[O+].[C-]#[O+].[Mn] | inactive | 
39 | CCN(CC)c1ccccc1 | inactive | 
40 | O=c1n(Cl)c(=O)n(Cl)c(=O)n1Cl | inactive | 
